The campaign covered roughly 5,500 compounds. About 2,000 (36%) were called active. About 18% were inconclusive and are not listed. No stated cut-off is given here; in the data, active means normalized growth mostly below about 0.91 (no sharp cut-off); inconclusive means no clear call, values can overlap the other calls; inactive means mostly above about 0.92. The list shows a part of the results.
Assay: chemical genetic growth profiling, strain panel (AID 1159580);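 further: tested at 20 µM; growth read once vehicle control cultures reached saturation at 30 °C; 1 = growth at the plate median or of vehicle wells; lower values mean less growth of the strain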
Details: S. cerevisiae deletion strains, growth OD

Measured: normalized growth

N[C@@H](Cc1c[nH]c2ccccc12)C(=O)O
inactive: locus YAL040C, strain CLN3, active compounds read low 1.02 | locus YCL061C, strain MRC1 (second series), active compounds read low 1 | locus YDR150W, strain NUM1, active compounds read low 1.01 | locus YDR363W, strain ESC2, active compounds read low 1.01 | locus YER002W, strain NOP16, active compounds read low 1.01 | locus YGR078C, strain PAC10, active compounds read low 1 | locus YGR229C, strain SMI1, active compounds read low 1.03 | locus YMR307W, strain GAS1, active compounds read low 0.991 | locus YNL128W, strain TEP1, active compounds read low 1 | locus YNL175C, strain NOP13, active compounds read low 0.997 | locus YNL197C, strain WHI3, active compounds read low 0.996 | locus YNL224C, strain SQS1, active compounds read low 1.01 | locus YOR083W, strain WHI5 (second series), active compounds read low 0.996 | locus YPL241C, strain CIN2, active compounds read low 1.01

O=C(NCC(c1ccccc1)c1c[nH]c2ccccc12)c1ccc(C(F)(F)F)cc1 (stereo not given)
inactive: locus YAR019C, strain CDC15, active compounds read low 0.974 | locus YBL105C, strain PKC1, active compounds read low 0.98 | locus YBR135W, strain CKS1, active compounds read low 0.998 | locus YBR136W, strain MEC1, active compounds read low 0.986 | locus YBR160W, strain CDC28, active compounds read low 0.981 | locus YDL017W, strain CDC7, active compounds read low 0.985 | locus YDL028C, strain MPS1, active compounds read low 0.993 | locus YDL101C, strain DUN1, active compounds read low 0.985 | locus YDL108W, strain KIN28, active compounds read low 0.992 | locus YDL132W, strain cdc53, active compounds read low 0.992 | locus YDL214C, strain PRR2, active compounds read low 1.15 | locus YDR052C, strain DBF4, active compounds read low 0.993 | locus YDR054C, strain cdc34, active compounds read low 0.984 | locus YDR226W, strain ADK1, active compounds read low 0.971 | locus YDR477W, strain SNF1, active compounds read low 0.98 | locus YER123W, strain YCK3, active compounds read low 0.971 | locus YER133W, strain GLC7, active compounds read low 0.979 | locus YFL009W, strain cdc4, active compounds read low 1.04 | locus YFL029C, strain CAK1, active compounds read low 0.989 | locus YFR003C, strain YPI1, active compounds read low 1.01 | locus YFR019W, strain FAB1, active compounds read low 0.984 | locus YFR028C, strain CDC14, active compounds read low 0.979 | locus YGR040W, strain KSS1, active compounds read low 1 | locus YGR052W, strain FMP48, active compounds read low 1.02 | locus YGR092W, strain DBF2, active compounds read low 0.993 | locus YHR079C, strain IRE1, active compounds read low 0.981 | locus YHR082C, strain KSP1, active compounds read low 1.04 | locus YHR205W, strain SCH9, active compounds read low 1.01 | locus YIL147C, strain SLN1, active compounds read low 0.985 | locus YJL095W, strain BCK1, active compounds read low 0.996 | locus YJL128C, strain PBS2, active compounds read low 0.932 | locus YJL157C, strain FAR1, active compounds read low 0.989 | locus YJR016C, strain ILV3, active compounds read low 0.99 | locus YJR066W, strain TOR1 (second series), active compounds read low 0.97 | locus YJR066W, strain TOR1, active compounds read low 0.998 | locus YKL048C, strain ELM1, active compounds read low 1 | locus YKL067W, strain YNK1, active compounds read low 0.948 | locus YKL101W, strain HSL1, active compounds read low 0.969 | locus YKL193C, strain SDS22, active compounds read low 0.994 | locus YKL203C, strain TOR2, active compounds read low 1.08 | locus YLR133W, strain CKI1, active compounds read low 0.992 | locus YLR403W, strain SFP1, active compounds read low 0.985 | locus YML070W, strain DAK1, active compounds read low 0.979 | locus YMR001C, strain CDC5, active compounds read low 0.991 | locus YMR205C, strain PFK2 (second series), active compounds read low 0.981 | locus YMR277W, strain FCP1, active compounds read low 0.965 | locus YNL006W, strain LST8, active compounds read low 1.01 | locus YNL020C, strain ARK1, active compounds read low 0.982 | locus YNL161W, strain CBK1, active compounds read low 0.995 | locus YNL183C, strain NPR1, active compounds read low 1.02 | locus YNL207W, strain RIO2, active compounds read low 0.979 | locus YNL222W, strain SSU72, active compounds read low 0.986 | locus YNL307C, strain MCK1 (second series), active compounds read low 0.954 | locus YOL078W, strain AVO1, active compounds read low 0.99 | locus YOL136C, strain PFK27, active compounds read low 0.963 | locus YOR061W, strain CKA2, active compounds read low 0.995 | locus YOR119C, strain RIO1, active compounds read low 1.02 | locus YOR231W, strain MKK1, active compounds read low 1.02 | locus YOR329C, strain SCD5, active compounds read low 0.995 | locus YPL031C, strain PHO85, active compounds read low 0.993 | locus YPL153C, strain RAD53, active compounds read low 0.967 | locus YPL204W, strain HRR25, active compounds read low 0.96 | locus YPL209C, strain IPL1, active compounds read low 0.994 | locus YPL256C, strain CLN2, active compounds read low 0.909 | locus YPR025C, strain CCL1, active compounds read low 0.997 | locus YPR106W, strain ISR1, active compounds read low 0.976 | locus YPR111W, strain DBF20, active compounds read low 0.956 | strain NNK1, active compounds read low 0.988 | strain TSCII, active compounds read low 0.978
active: locus YHR030C, strain SLT2, active compounds read low 0.807 | locus YLR113W, strain HOG1, active compounds read low 0.859

From PubChem BioAssay AID1159580 (chemical genetic matrix, 2015)
